Drawing on PubChem BioAssay (EPA / NIEHS), this text covers outcome and AC50 for 13 compounds.

What is called AC50 is the concentration at which the activity in the assay is half-maximal.

Each structure is given as a SMILES string. Records with an inconclusive call do not appear. Active and inactive are the calls of the source. Rule for the calls, unless noted: active = hit-call score of the fitted dose curve at least 0.9, where 1 is the maximum; inactive = score below 0.9.

Experiment [1] can be described thus: ATG_NFI_CIS: Attagene CIS-FACTORIAL HepG2 Assay for human Nuclear Factor I (NFI) (AID 2282989). Conditions: HepG2 cis-regulatory reporter, NFI response element transcription; actives raise or lower the signal. An outline of the steps: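 Multiplexed cis-reporter system in human HepG2 cells reports native TF activity as reporter mRNA induction 24 h post-dose. Fragments labelled with 6-FAM, HpaI-digested and resolved by capillary electrophoresis; activity fitted both directions versus DMSO.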

Experiment [2] concerns the target Myc proto-oncogene protein (Homo sapiens) (UniProt P01106). Briefly: ATG_Myc_CIS: Attagene CIS-FACTORIAL HepG2 Assay for human Myelocytomatosis (Myc) Proto-Oncogene Transcription Factor (AID 2282990). Conditions: HepG2, Attagene cis-reporter transcription factor activity; actives raise or lower the signal. An outline of the steps: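 Fluorescence intensity of reporter-specific cDNA fragments, separated by capillary electrophoresis, gives the signal. Transfected HepG2 cells carrying cis-promoter reporter constructs are incubated with compound for 24 h; DMSO serves as baseline.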

Experiment [3] can be described thus: ATG_NF_kB_CIS: Attagene CIS-FACTORIAL HepG2 Assay for human Nuclear Factor Kappa B (NF-kB) (AID 2282991). Conditions: HepG2 Attagene cis-factorial NF-kB reporter mRNA; actives raise or lower the signal. An outline of the steps:
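Measures mRNA induction of an NF-kB-responsive cis-element reporter in HepG2 cells transfected with multiple reporter units, sampled 24 h post-dosing; quantified by fluorescence after RT-PCR and capillary electrophoresis, fitted for activation or inhibition against DMSO.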

Experiment [4] is described as follows: ATG_Oct_MLP_CIS: Attagene CIS-FACTORIAL HepG2 Assay for human Octamer-Binding Transcription Factor (Oct) (AID 2282993). Conditions: HepG2 Attagene cis-factorial Oct reporter, mRNA; actives raise or lower the signal. An outline of the steps:
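After 24 h compound exposure, transfected HepG2 cells were lysed for total RNA; reporter-specific cDNA was PCR-amplified, fluorescently labelled and sized by capillary electrophoresis. Bidirectional curve fitting used DMSO as baseline.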

Experiment [5] has as its target Cellular tumor antigen p53 (Homo sapiens) (UniProt P04637). Briefly: ATG_p53_CIS: Attagene CIS-FACTORIAL HepG2 Assay for human p53 Transcription Factor (AID 2282994). Conditions: HepG2 p53 cis-element reporter, Attagene mRNA; actives raise or lower the signal. An outline of the steps:
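HepG2, transient MRTU transfection (cis promoter elements, endogenous TFs); 24 h dosing; RNA isolation, RT-PCR, 6-FAM primer extension, HpaI digest, CE fluorescence; bidirectional fit vs DMSO.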

For experiment [6], the target named is human Peroxisome Proliferator-activated Receptor alpha (PPARa), PPARA (gene 5465) (UniProt Q07869). Briefly: ATG_PPARa_TRANS: Attagene TRANS-FACTORIAL HepG2 Assay for human Peroxisome Proliferator-activated Receptor alpha (PPARa) (AID 2283001; active = hit-call score of the fitted dose curve at least 0.9, where 1 is the maximum;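 for AC50: potency for gain of reporter signal over DMSO so agonist or activator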). An outline of the steps:
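Measures transcriptional activity of an exogenous chimeric PPARa-Gal4 protein in transiently transfected HepG2 cells after 24 h dosing. Reporter mRNA quantified via RT-PCR and capillary electrophoresis; DMSO served as negative control.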

The target in experiment [7] is human Peroxisome Proliferator-activated Receptor delta (PPARd), PPARD (gene 5467) (UniProt Q03181). Briefly: ATG_PPARd_TRANS: Attagene TRANS-FACTORIAL HepG2 Assay for human Peroxisome Proliferator-activated Receptor delta (PPARd) (AID 2283002; active = hit-call score of the fitted dose curve at least 0.9, where 1 is the maximum). An outline of the steps: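 Fluorescence from capillary electrophoresis of labelled RT-PCR reporter fragments gives the signal; DMSO sets baseline. Cells: HepG2 transiently carrying GAL4-UAS reporter units plus chimeric nuclear receptor-Gal4 proteins, exposed to chemicals for 24 h.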
human Peroxisome Proliferator-activated Receptor delta (PPARd), PPARD (gene 5467), sequence (Q03181 whole entry, looked up, the tested form may be a part): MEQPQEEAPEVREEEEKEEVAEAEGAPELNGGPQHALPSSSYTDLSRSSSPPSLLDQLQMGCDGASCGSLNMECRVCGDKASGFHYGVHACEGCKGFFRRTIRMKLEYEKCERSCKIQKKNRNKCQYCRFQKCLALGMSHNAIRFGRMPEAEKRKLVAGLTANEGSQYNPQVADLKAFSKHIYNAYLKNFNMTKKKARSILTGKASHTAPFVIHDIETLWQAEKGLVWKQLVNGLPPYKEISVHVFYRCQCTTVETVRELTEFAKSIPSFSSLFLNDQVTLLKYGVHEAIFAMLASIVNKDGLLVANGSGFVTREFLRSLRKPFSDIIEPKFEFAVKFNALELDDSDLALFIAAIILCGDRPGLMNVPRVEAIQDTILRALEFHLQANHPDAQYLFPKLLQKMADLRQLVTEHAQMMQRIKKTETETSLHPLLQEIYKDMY

Experiment [8] deals with Peroxisome proliferator-activated receptor gamma (Homo sapiens) (UniProt P37231). Briefly: ATG_PPARg_TRANS: Attagene TRANS-FACTORIAL HepG2 Assay for human Peroxisome Proliferator-activated Receptor-gamma (PPARg) (AID 2283007; active = hit-call score of the fitted dose curve at least 0.9, where 1 is the maximum). An outline of the steps: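 Gain-of-signal endpoint relative to DMSO, derived from reporter mRNA levels quantified by RT-PCR and capillary electrophoresis. Cells were HepG2 transiently expressing a chimeric NR-Gal4 construct with GAL4-UAS reporters, exposed to chemicals for 24 h.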
Peroxisome proliferator-activated receptor gamma (Homo sapiens), sequence (P37231 whole entry, looked up, the tested form may be a part): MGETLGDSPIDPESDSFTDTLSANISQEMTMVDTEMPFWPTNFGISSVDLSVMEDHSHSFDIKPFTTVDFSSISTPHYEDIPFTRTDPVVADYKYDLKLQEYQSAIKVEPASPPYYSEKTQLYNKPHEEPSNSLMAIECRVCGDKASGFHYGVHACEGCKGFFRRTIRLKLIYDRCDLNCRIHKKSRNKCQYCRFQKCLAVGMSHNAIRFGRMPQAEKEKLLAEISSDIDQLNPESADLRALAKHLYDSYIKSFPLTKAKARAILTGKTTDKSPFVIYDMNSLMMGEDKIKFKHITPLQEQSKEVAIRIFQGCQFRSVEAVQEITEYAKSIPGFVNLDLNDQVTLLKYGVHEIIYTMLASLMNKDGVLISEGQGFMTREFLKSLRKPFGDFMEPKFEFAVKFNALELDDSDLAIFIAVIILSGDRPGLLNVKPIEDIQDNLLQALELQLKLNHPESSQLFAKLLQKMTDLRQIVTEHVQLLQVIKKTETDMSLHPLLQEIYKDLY

The target of experiment [9] is human RAR-related Orphan Receptor beta (RORb), RORB (gene 6096) (UniProt Q92753). Briefly: ATG_RORb_TRANS: Attagene TRANS-FACTORIAL HepG2 Assay for human RAR-related Orphan Receptor beta (RORb) (AID 2283010; active = hit-call score of the fitted dose curve at least 0.9, where 1 is the maximum). An outline of the steps:
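HepG2 cells were transiently transfected with multiplexed GAL4-UAS reporter units expressing chimeric nuclear receptor–GAL4 proteins, then dosed for 24 h. Reporter mRNA was quantified by RT-PCR with fluorescent labelling and capillary electrophoresis; gain of signal was fitted relative to DMSO.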

The target of experiment [10] is human RAR-related Orphan Receptor gamma (RORg), RORC (gene 6097) (UniProt P51449). Briefly: ATG_RORg_TRANS: Attagene TRANS-FACTORIAL HepG2 Assay for human RAR-related Orphan Receptor gamma (RORg) (AID 2283011; active = hit-call score of the fitted dose curve at least 0.9, where 1 is the maximum). An outline of the steps:
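Reporter transcripts from a transfected RORg-GAL4 chimera in HepG2 cells were quantified 24 h after dosing by RT-PCR, 6-FAM labelling, HpaI digestion and capillary electrophoresis; increases over DMSO baseline were fitted.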

Experiment [11] in a line: ATG_NRF2_ARE_CIS: Attagene CIS-FACTORIAL HepG2 Assay for human Nuclear Factor Erythroid 2 Related Factor 2 (NFR2) response to Antioxidant Response Elements (ARE) (AID 2282992).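 For AC50: reporter mRNA level measured by RT-PCR and capillary electrophoresis fluorescence.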 Conditions: HepG2 Attagene ARE/NRF2 reporter, transcription factor activity; actives raise or lower the signal. An outline of the steps: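 Transient MRTU transfection of HepG2; 24 h compound exposure; TriZol RNA, RT with oligo(dT), PCR, 6-FAM primer extension, HpaI cut, CE. Bidirectional fit vs DMSO.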

The target of experiment [12] is Nuclear receptor subfamily 1 group I member 2 (Homo sapiens) (UniProt O75469). Briefly: ATG_PXR_TRANS: Attagene TRANS-FACTORIAL HepG2 Assay for human Pregnane X Receptor (PXR) (AID 2283008; active = hit-call score of the fitted dose curve at least 0.9, where 1 is the maximum). An outline of the steps: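 Read-out is fluorescence of labelled reporter cDNA fragments separated by capillary electrophoresis after RT-PCR and HpaI digestion. Source: HepG2 cells carrying PXR-GAL4/UAS reporter constructs, treated 24 h; activity fitted upward relative to DMSO.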
Nuclear receptor subfamily 1 group I member 2 (Homo sapiens), sequence (O75469 whole entry, looked up, the tested form may be a part): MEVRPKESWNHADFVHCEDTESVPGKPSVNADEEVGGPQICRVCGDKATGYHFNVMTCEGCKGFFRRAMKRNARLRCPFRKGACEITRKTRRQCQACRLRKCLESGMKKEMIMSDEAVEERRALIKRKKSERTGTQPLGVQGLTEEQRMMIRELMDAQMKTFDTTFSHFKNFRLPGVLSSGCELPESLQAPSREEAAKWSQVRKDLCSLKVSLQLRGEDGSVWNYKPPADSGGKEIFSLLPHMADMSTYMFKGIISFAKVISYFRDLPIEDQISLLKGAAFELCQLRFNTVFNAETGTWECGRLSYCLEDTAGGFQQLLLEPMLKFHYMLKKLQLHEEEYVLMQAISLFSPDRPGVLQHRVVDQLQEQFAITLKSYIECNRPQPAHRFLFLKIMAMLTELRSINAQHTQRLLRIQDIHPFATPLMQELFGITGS

Experiment [13] has as its target human Retinoic Acid Receptor gamma (RARg), RARG (gene 5916) (UniProt P13631). Briefly: ATG_RARg_TRANS: Attagene TRANS-FACTORIAL HepG2 Assay for human Retinoic Acid Receptor gamma (RARg) (AID 2283009; active = hit-call score of the fitted dose curve at least 0.9, where 1 is the maximum). An outline of the steps:
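HepG2 cells transiently transfected with multiplexed reporter units expressing chimeric RARg-GAL4 and GAL4-UAS-driven reporters; 24 h compound exposure. Reporter mRNA quantified by RT-PCR with fluorescent labelling and capillary electrophoresis; gain-of-signal fitted relative to DMSO baseline.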

Experiment [14] can be described thus: BSK_3C_uPAR: BioMAP Diversity Plus: 3C Assay for Urokinase-type plasminogen activator receptor (uPAR) Biomarker Activity (AID 2282998). Conditions: BioMAP 3C HUVEC, uPAR biomarker ELISA; actives raise or lower the signal. An outline of the steps: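 Values derive from bidirectional curve fitting relative to DMSO, which served as baseline of activity. uPAR was measured by ELISA in human umbilical vein endothelial primary cultures 24 h after compound addition.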
Background: An ELISA detects its analyte on a solid surface through an enzyme-linked reagent.

Experiment [15] in a line: BSK_3C_VCAM1: BioMAP Diversity Plus: 3C Assay for Vascular cell adhesion molecule 1 (VCAM1) Biomarker Activity (AID 2282999). Conditions: BioMAP 3C HUVEC, VCAM1 ELISA, cytokine-stimulated; actives raise or lower the signal. An outline of the steps: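 Human umbilical vein endothelial cells (3C system), biomarker read by ELISA 24 h after dosing; bidirectional fit against DMSO baseline. Cytotoxicity tracked by SRB total-protein staining in parallel cultures at biomarker time.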

A short description of experiment [16]: BSK_4H_Eotaxin3: BioMAP Diversity Plus: 4H Assay for Eotaxin 3 Biomarker Activity (AID 2283000).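 For outcome: CCL26 protein level quantified by ELISA in parallel with SRB cytotoxicity check.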 Conditions: primary human endothelial cells (HUVEC); actives raise or lower the signal. An outline of the steps:
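Human umbilical vein endothelial cells (BSK_4H system) dosed with test chemical; Eotaxin-3 (CCL26) measured by ELISA 24 h after dosing. Bidirectional curve fitting relative to DMSO negative control as baseline.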

Read-out in experiment [17]: Intercellular Adhesion Molecule 1 (ICAM1), ICAM1 (gene 3383)
Briefly: BSK_3C_ICAM1: BioMAP Diversity Plus: 3C Assay for Intercellular Adhesion Molecule 1 (ICAM1) Biomarker Activity (AID 2283003). Conditions: primary human endothelial cells (HUVEC); actives raise or lower the signal. An outline of the steps:
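Primary human umbilical vein endothelial cells in the BioMAP 3C system were exposed to chemicals for 24 h, then ICAM-1 was quantified by ELISA. Activity was fitted bidirectionally against the DMSO negative control baseline.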

human RAR-related Orphan Receptor beta (RORb), RORB (gene 6096), sequence (Q92753 whole entry, looked up, the tested form may be a part): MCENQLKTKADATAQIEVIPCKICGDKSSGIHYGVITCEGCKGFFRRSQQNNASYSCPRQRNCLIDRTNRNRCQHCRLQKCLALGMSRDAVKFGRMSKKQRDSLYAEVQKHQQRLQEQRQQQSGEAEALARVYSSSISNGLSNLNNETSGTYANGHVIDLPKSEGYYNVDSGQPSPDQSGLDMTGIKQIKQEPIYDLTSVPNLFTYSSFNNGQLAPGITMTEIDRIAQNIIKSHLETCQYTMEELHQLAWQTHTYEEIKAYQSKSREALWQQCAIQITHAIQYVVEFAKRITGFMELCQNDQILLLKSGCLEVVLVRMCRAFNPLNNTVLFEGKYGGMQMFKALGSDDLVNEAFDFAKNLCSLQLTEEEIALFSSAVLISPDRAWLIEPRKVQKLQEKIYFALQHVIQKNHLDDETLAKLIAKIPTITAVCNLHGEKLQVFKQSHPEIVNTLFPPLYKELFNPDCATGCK
Cellular tumor antigen p53 (Homo sapiens), sequence (P04637 whole entry, looked up): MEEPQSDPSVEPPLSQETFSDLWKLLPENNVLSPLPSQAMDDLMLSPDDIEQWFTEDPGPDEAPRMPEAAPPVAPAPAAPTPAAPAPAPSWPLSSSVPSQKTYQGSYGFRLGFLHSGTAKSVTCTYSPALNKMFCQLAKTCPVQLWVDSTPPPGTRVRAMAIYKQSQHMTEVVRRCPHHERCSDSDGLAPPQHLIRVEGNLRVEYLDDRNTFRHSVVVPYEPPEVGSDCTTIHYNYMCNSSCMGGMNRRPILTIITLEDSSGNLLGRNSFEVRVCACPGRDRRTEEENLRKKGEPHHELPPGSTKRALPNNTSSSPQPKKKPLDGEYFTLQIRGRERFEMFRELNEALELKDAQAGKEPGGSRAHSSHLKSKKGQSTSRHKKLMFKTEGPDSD
human RAR-related Orphan Receptor gamma (RORg), RORC (gene 6097), sequence (P51449 whole entry, looked up, the tested form may be a part): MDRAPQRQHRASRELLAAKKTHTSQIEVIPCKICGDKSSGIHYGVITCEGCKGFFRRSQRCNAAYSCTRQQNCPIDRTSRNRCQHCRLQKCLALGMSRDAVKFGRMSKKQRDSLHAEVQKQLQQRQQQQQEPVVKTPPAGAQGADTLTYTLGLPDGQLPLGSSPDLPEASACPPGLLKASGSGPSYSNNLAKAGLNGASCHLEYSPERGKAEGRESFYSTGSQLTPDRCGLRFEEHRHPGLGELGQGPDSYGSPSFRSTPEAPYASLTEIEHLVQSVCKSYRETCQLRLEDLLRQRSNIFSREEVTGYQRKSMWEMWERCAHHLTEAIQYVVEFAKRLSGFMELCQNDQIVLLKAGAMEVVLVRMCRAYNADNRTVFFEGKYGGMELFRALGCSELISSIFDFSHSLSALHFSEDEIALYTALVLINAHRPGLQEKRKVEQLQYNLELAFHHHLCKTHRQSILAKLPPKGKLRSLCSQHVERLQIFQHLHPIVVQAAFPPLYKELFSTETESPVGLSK
human Peroxisome Proliferator-activated Receptor alpha (PPARa), PPARA (gene 5465), sequence (Q07869 whole entry, looked up, the tested form may be a part): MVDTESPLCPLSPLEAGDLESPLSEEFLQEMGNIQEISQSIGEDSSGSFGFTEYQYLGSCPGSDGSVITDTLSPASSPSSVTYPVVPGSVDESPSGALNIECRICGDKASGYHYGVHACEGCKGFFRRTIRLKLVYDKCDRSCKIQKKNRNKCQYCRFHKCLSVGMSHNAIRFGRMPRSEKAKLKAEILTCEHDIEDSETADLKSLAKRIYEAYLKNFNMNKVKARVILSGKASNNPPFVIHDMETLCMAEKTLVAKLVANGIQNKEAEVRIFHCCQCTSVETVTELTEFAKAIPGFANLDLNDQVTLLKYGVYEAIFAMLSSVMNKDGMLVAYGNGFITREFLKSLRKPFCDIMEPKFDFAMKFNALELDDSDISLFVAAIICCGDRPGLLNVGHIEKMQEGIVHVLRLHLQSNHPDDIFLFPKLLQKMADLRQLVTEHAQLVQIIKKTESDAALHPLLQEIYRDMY
Myc proto-oncogene protein (Homo sapiens), sequence (P01106 whole entry, looked up, the tested form may be a part): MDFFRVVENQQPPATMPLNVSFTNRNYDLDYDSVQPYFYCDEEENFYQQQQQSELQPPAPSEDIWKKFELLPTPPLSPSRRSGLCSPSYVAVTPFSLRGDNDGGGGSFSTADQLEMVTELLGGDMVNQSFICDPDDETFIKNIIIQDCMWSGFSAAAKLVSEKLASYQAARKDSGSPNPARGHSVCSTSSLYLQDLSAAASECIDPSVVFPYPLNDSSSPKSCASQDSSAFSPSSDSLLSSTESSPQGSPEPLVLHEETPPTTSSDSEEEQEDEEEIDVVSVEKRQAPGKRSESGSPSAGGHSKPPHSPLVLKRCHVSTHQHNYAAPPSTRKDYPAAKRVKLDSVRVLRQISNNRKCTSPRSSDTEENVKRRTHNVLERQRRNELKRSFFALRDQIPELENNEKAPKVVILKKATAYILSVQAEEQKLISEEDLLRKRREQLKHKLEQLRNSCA
human Retinoic Acid Receptor gamma (RARg), RARG (gene 5916), sequence (P13631 whole entry, looked up, the tested form may be a part): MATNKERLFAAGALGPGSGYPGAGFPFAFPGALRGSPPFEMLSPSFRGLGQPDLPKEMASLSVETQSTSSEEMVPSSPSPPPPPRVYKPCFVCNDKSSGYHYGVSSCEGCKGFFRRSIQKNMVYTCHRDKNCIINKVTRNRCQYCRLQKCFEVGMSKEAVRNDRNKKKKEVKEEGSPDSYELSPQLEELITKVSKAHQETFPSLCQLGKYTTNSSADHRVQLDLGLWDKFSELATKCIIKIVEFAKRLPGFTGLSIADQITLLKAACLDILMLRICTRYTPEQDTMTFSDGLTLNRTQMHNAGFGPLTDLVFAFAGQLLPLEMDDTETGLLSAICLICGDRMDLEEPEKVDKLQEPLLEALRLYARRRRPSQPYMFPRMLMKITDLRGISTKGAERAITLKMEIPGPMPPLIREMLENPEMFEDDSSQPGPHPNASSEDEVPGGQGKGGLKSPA

As for `CCCCCCOC(=O)CC`, the outcome in experiment [1], in experiment [2], in experiment [3], in experiment [4], in [5] and in [6] was inactive. Also, the outcome in [7], in experiment [8], in experiment [9] and in [10] was inactive.

Regarding `COC(=O)C1=C(C)NC(C)=C(C(=O)OCCN(C)Cc2ccccc2)C1c1cccc([N+](=O)[O-])c1` (stereo unspecified), the call in [1], in experiment [2], in [3], in [4] and in experiment [7] was inactive. For the same compound, in [8], the AC50 was 27.7 µM (active).

Regarding `CC(C)(C)c1cc(CCC(=O)NN)cc(C(C)(C)C)c1O`, the outcome in [1], in [2], in [3], in experiment [11], in experiment [5] and in [12] was inactive.

On to `O=CCCc1ccccc1`, for which the outcome in experiment [1], in experiment [2], in [3], in experiment [4], in [6] and in [13] was inactive. Further, in experiment [12], the AC50 was 28.4 µM (active).

For the compound `COc1cc(C=O)ccc1OC(=O)C(C)C`, the call in experiment [1], in experiment [2], in [3], in [11], in experiment [14] and in experiment [15] was inactive. Also, the result in [16], in experiment [17], in experiment [8], in experiment [12] and in experiment [9] was inactive.

For the compound `COc1c(Cl)c(Cl)c(Cl)c(Cl)c1Cl`, the result in experiment [1], in [2], in experiment [3] and in [4] was inactive. Besides, the AC50 in experiment [12] is 10.3 µM (active).

In the case of `Cc1ccc(O)c(C(C)(C)C)c1`, the outcome in experiment [1], in experiment [5], in experiment [7], in experiment [9] and in experiment [10] was inactive. Further, the AC50 in experiment [2] was 79.5 µM (active); in [3] it was 100 µM (active); in experiment [4], 143 µM (active); in experiment [14], 20 µM (active); in experiment [15] it was 30 µM (active); in experiment [16], 35 µM (active). For the same compound, the values for the AC50 in experiment [17] and in experiment [12] were 33.7 µM (active) and 19.1 µM (active), respectively.

Regarding `CC(C)CCCCCCCOC(=O)c1ccc(C(=O)OCCCCCCCC(C)C)c(C(=O)OCCCCCCCC(C)C)c1`, the result in [1], in [2], in experiment [3], in experiment [11], in experiment [5] and in experiment [6] was inactive. For the same compound, the compound was called inactive in experiment [8], in experiment [12], in [9] and in experiment [10].

On to `OCc1cccnc1`, for which the call in experiment [1], in experiment [2], in [3], in [6], in [12] and in [9] was inactive.

For `C[Si](O[Si](C)(C)C)O[Si](C)(C)C`, the compound was called inactive in experiment [1], in experiment [2], in [3], in experiment [4], in experiment [5] and in experiment [7]. The compound was classed as inactive in experiment [8] and in experiment [12].

Consider `C=C(C)[C@@H]1CCC2=CC(=O)C[C@@H](C)[C@]2(C)C1`, for which the call in experiment [1], in [2], in experiment [3], in experiment [7] and in experiment [8] was inactive. Also, the AC50 in experiment [11] is 80.7 µM (active).

Turning to `CCCCCCCCC=O`, the call in experiment [1], in [2], in [11], in experiment [4], in [5] and in experiment [14] was inactive. Besides, the outcome in experiment [15], in experiment [16], in experiment [17] and in [9] was inactive. Further, in [6], the AC50 is 100 µM (active).

On to `COc1ccc(O)cc1`, for which the outcome in experiment [1], in [2], in [3], in experiment [4], in experiment [5] and in [6] was inactive. For the same compound, the call in experiment [8] was inactive.
